Compounds without any hit were thinned out: in the full panel of roughly 83,000, 20% have a hit.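 Plates (96-well) were seeded with cells, treated with compound at one concentration, and incubated for 48 hours before percent growth was determined.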 Calls of active or inactive are those of the source. Rule for the calls: active = growth percent below 10; inactive = the rest.
How the values were obtained:
Assay in all cases: NCI-60 one-dose screen, 48 h (100 = growth as untreated, 0 = no growth, -100 = all killed)
Details in all cases: 10 µM unless noted
T-47D breast = system: T-47D breast
BT-549 breast = system: BT-549 breast
MDA-MB-435 melanoma = system: MDA-MB-435 melanoma
SW-620 colon = system: SW-620 colon
MCF7 breast = system: MCF7 breast
HCT-116 colon = system: HCT-116 colon
HCC-2998 colon = system: HCC-2998 colon
KM12 colon = system: KM12 colon

Measured: growth

COc1cc2c(cc1OC)C(Sc1ccc(F)cc1)c1c(nc(N)c(C#N)c1N)O2 (stereo not given)
active: T-47D breast -28.1% | MDA-MB-435 melanoma -52.9% | SW-620 colon -16.7% | MCF7 breast -88.3% | HCT-116 colon -74.2% | HCC-2998 colon -86.1% | KM12 colon -62.9%
inactive: BT-549 breast 77.6%

CN(C)CCNC(=O)c1ccc(-c2nc3ccc4[nH]ncc4c3c3c2COCC3)cc1
active: T-47D breast -7.62% | BT-549 breast -16.2% | MDA-MB-435 melanoma 3.65% | SW-620 colon 3.1% | MCF7 breast 0.287% | HCT-116 colon 2.59% | HCC-2998 colon -20.8%
inactive: KM12 colon 16.4%

CNC(=O)c1cc(-c2ccc(NS(=O)(=O)c3ccc(C)cc3)cc2)nc2cccnc12
inactive: T-47D breast 98% | BT-549 breast 110% | MDA-MB-435 melanoma 109% | SW-620 colon 107% | MCF7 breast 72.9% | HCT-116 colon 111% | HCC-2998 colon 108% | KM12 colon 101%

C/C(=N\O)[C@H]1C[C@]23CC[C@]4(C)[C@H](CC[C@@H]5[C@@]6(C)CC/C(=N/O)C(C)(C)[C@@H]6CC[C@]54C)[C@H]2[C@H](C)C1(C)OC3
inactive: T-47D breast 108% | BT-549 breast 107% | MDA-MB-435 melanoma 97.2% | SW-620 colon 99.9% | MCF7 breast 93.3% | HCT-116 colon 97.2% | HCC-2998 colon 115% | KM12 colon 102%

CC(=O)c1cc(C(=O)N2c3ccccc3Sc3ccccc32)n2ccc3ccccc3c12
inactive: T-47D breast 27.5% | BT-549 breast 37% | SW-620 colon 26.3% | MCF7 breast 17.8% | HCT-116 colon 24.4% | HCC-2998 colon 74.9% | KM12 colon 31.7%
active: MDA-MB-435 melanoma 0.748%

CC(=O)c1nnn(-c2c(C(=O)n3nc(C)cc3C)sc(=S)n2-c2ccccc2)c1C
inactive: T-47D breast 113% | BT-549 breast 92.2% | MDA-MB-435 melanoma 108% | SW-620 colon 112% | MCF7 breast 89.2% | HCT-116 colon 104% | HCC-2998 colon 114% | KM12 colon 104%

CNC(=O)c1c(NC(=O)c2cccc(C(F)(F)F)c2F)sc2c1CCC(=O)C2
active: MCF7 breast 6.33% | HCT-116 colon 5.58% | KM12 colon 3%
inactive: T-47D breast 13.8% | BT-549 breast 21.3% | MDA-MB-435 melanoma 11.9% | SW-620 colon 14.2% | HCC-2998 colon 25.2%

CCN(CC)c1ccc2c(c1)Oc1nc(N)c(C#N)c(N)c1C2Sc1ccc(C)cc1 (stereo not given)
inactive: BT-549 breast 58.8%
active: T-47D breast -41.8% | MDA-MB-435 melanoma -95.5% | SW-620 colon -62.5% | MCF7 breast -70.7% | HCT-116 colon -80.2% | HCC-2998 colon -90.2% | KM12 colon -48.8%

C=CCn1c(SCC(=O)Nc2ccc(C(=O)/C=C/c3cc(OC)c(OC)c(OC)c3)cc2)nnc1-c1c[nH]c2ccccc12
active: MDA-MB-435 melanoma 5.25% | SW-620 colon -0.994% | MCF7 breast -30.8% | HCT-116 colon -66.1% | HCC-2998 colon -28%
inactive: T-47D breast 49% | BT-549 breast 47.2% | KM12 colon 30.4%

CNC(=O)c1c(NC(=O)c2ccccc2C(F)(F)F)sc2c1CCC(=O)C2
active: T-47D breast 9.8% | HCT-116 colon 8.16%
inactive: BT-549 breast 27.2% | MDA-MB-435 melanoma 37.5% | SW-620 colon 21% | MCF7 breast 13.9% | HCC-2998 colon 62% | KM12 colon 18.5%

NC(N)=Nc1ccc(Oc2cccc(Oc3ccc(Cl)c(C(F)(F)F)c3)c2)cn1
active: T-47D breast 8.88% | MDA-MB-435 melanoma -86.8% | SW-620 colon -76.7% | MCF7 breast -70.6% | HCT-116 colon -91.5% | HCC-2998 colon -80.6% | KM12 colon -89.6%
inactive: BT-549 breast 73.9%

CCCn1cnc2c(c1=N)C(c1ccc(Cl)cc1)c1sc3c(CC)cccc3c1O2 (stereo not given)
active: MDA-MB-435 melanoma -35.4%
inactive: T-47D breast 10.2% | BT-549 breast 41.3% | SW-620 colon 25.5% | MCF7 breast 17% | HCT-116 colon 12.1% | HCC-2998 colon 17.8% | KM12 colon 15.6%

Clc1cccc(/C=N/Nc2nc(N/N=C/c3cccc(Cl)c3Cl)nc(N3CCCCC3)n2)c1Cl
inactive: T-47D breast 48.3% | BT-549 breast 97.3% | MDA-MB-435 melanoma 68.8% | SW-620 colon 42.6% | MCF7 breast 71.2% | HCT-116 colon 48.8% | HCC-2998 colon 97.4% | KM12 colon 67.2%

CCCn1cnc2c(c1=N)C(c1ccc(OC)cc1)c1sc3c(C)cccc3c1O2 (stereo not given)
active: MDA-MB-435 melanoma -33.4% | HCT-116 colon 6.27%
inactive: T-47D breast 40.6% | BT-549 breast 12.2% | SW-620 colon 25.7% | MCF7 breast 20.4% | HCC-2998 colon 15% | KM12 colon 11.7%

C=CCOc1cccc(/C=C2\SC(=S)N(C3CC(=O)N(c4ccc(Br)cc4)C3=O)C2=O)c1 (stereo not given)
inactive: T-47D breast 95.9% | BT-549 breast 109% | MDA-MB-435 melanoma 109% | SW-620 colon 108% | MCF7 breast 90.7% | HCT-116 colon 100% | HCC-2998 colon 115% | KM12 colon 97.6%

Source: PubChem BioAssay (NCI)
